Here are results for 30 molecules from PubChem BioAssay (NCATS).

Inconclusive results are not listed. Activity calls are given as the source filed them. The call rests on the fitted dose curve; in most records, active means well fitted curve in the direction sought with a large enough effect; inconclusive means small, poorly fitted or top-dose-only effect, or another doubt; inactive means no such curve, though single readings can be large; an effect the other way counts as inactive or inconclusive.

The nature of assay [1]: qHTS of pediatric cancer cell lines to identify multiple opportunities for drug repurposing: Primary screen for MG 63 (6-TG R) cells (AID 1347105). Further: nearly all actives have a fitted effect of over 50% in size. Further: potency means the concentration at half of the fitted maximal effect. The conditions noted are these: MG 63 (6-TG R) viability, CellTiter-Glo, 48 h; series mostly up to 46 µM. Put shortly: (§1)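 Phenotypic viability qHTS, 48 h compound exposure, CellTiter-Glo luminescence read-out; multi-concentration dosing so that potency and efficacy derive directly from the primary screen's curves.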

Assay [2] can be described thus: qHTS of pediatric cancer cell lines to identify multiple opportunities for drug repurposing: Primary screen for control Hh wild type fibroblast cells (AID 1347106).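 Further: a drop in luminescence marks cytotoxicity and a rise apparent proliferation; nearly all actives have a fitted effect of over 55% in size.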 The conditions noted are these: Hh wild-type fibroblast viability, CellTiter-Glo luminescence, 48 h; series mostly up to 46 µM. In outline: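 Viability after 48 h compound treatment at 37C, 500-1,000 cells/well, read as ATP luminescence with CellTiter-Glo. Primary screens used 11-point (MIPE, 0.78 nM-46 µM) or 8-point (NPC, 0.59 nM-46 µM) final concentrations; follow-up screens used 11-point dilutions.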

Assay [3] is described as follows: qHTS of pediatric cancer cell lines to identify multiple opportunities for drug repurposing: Primary screen for Rh30 cells (AID 1347107). Further: nearly all actives have a fitted effect of over 75% in size. The conditions noted are these: Rh30 rhabdomyosarcoma viability, CellTiter-Glo luminescence, 48 h; series mostly up to 46 µM. Put shortly: (§2)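 Cells (500-1,000/well) rested 5 h, then received compounds for 48 h; metabolically active cells were measured by CellTiter-Glo luminescence. Final concentrations spanned up to 46 µM (MIPE, 11-point) or 0.59 nM-46 µM (NPC, 8-point) in primary screens, 11-point in follow-ups.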

A short description of assay [4]: qHTS of pediatric cancer cell lines to identify multiple opportunities for drug repurposing: Primary screen for Rh41 cells (AID 1347108).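 Further: luminescence drop marks cytotoxic hits; nearly all actives have a fitted effect of over 70% in size.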 The following applies: Rh41 rhabdomyosarcoma viability, CellTiter-Glo luminescence, 48 h; series mostly up to 46 µM. Put shortly: as §1
The nature of assay [5]: qHTS of pediatric cancer cell lines to identify multiple opportunities for drug repurposing: Confirmatory screen for NB1643 cells (AID 1347109). Further: nearly all actives have a fitted effect of over 45% in size. The conditions noted are these: NB1643 neuroblastoma cell viability; series mostly up to 45.9 µM. In outline:
as §2

Assay [6] can be described thus: qHTS of pediatric cancer cell lines to identify multiple opportunities for drug repurposing: Confirmatory screen for A673 cells (AID 1347110).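 Further: cells exposed to compound for 48 h before the viability read; nearly all actives have a fitted effect of over 65% in size.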 The conditions noted are these: A673 Ewing sarcoma cell viability; series mostly up to 45.9 µM. In outline: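 Cells plated at 500-1,000/well were treated five hours later with multi-point dilutions up to 46 µM final. After two days, CellTiter-Glo was added and luminescence read.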

The nature of assay [7]: qHTS of pediatric cancer cell lines to identify multiple opportunities for drug repurposing: Confirmatory screen for BT-12 cells (AID 1347112). Further: nearly all actives have a fitted effect of over 55% in size. The conditions noted are these: BT-12 rhabdoid tumor cells, viability; series mostly up to 45.9 µM. Put shortly:
as §2

The nature of assay [8]: qHTS of pediatric cancer cell lines to identify multiple opportunities for drug repurposing: Confirmatory screen for LAN-5 cells (AID 1347113). Further: nearly all actives have a fitted effect of over 65% in size. The following applies: LAN-5 neuroblastoma cell viability; series mostly up to 45.9 µM. Put shortly: as §2
The nature of assay [9]: qHTS of pediatric cancer cell lines to identify multiple opportunities for drug repurposing: Confirmatory screen for DAOY cells (AID 1347114). Further: nearly all actives have a fitted effect of over 65% in size. The following applies: DAOY medulloblastoma cells viability, cytotoxicity qHTS; series mostly up to 45.9 µM. In outline:
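Viability measured as metabolically active cells via CellTiter-Glo luminescence following 48 hours of compound exposure, 11-point dilutions in confirmatory testing. 500-1,000 cells/well plated 5 hours before dosing; controls were DMSO and 2.3 µM bortezomib.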

The nature of assay [10]: qHTS of pediatric cancer cell lines to identify multiple opportunities for drug repurposing: Confirmatory screen for BT-37 cells (AID 1347117). Further: nearly all actives have a fitted effect of over 55% in size. The following applies: BT-37 pediatric cancer cells, viability; series mostly up to 45.9 µM. Put shortly:
as §2

Assay [11] is described as follows: qHTS of pediatric cancer cell lines to identify multiple opportunities for drug repurposing: Confirmatory screen for MG 63 (6-TG R) cells (AID 1347119). Further: nearly all actives have a fitted effect of over 55% in size. The following applies: MG-63 (6-TG resistant) osteosarcoma viability; series mostly up to 45.9 µM. Put shortly:
as §2

Assay [12] can be described thus: qHTS of pediatric cancer cell lines to identify multiple opportunities for drug repurposing: Confirmatory screen for control Hh wild type fibroblast cells (AID 1347121). Further: nearly all actives have a fitted effect of over 70% in size. The following applies: viability qHTS; series mostly up to 45.9 µM. In outline:
as §2

Assay [13] can be described thus: qHTS of pediatric cancer cell lines to identify multiple opportunities for drug repurposing: Confirmatory screen for U-2 OS cells (AID 1347122). Further: nearly all actives have a fitted effect of over 65% in size. The following applies: U-2 OS osteosarcoma cell viability; series mostly up to 45.9 µM. In outline:
as §2

The nature of assay [14]: qHTS of pediatric cancer cell lines to identify multiple opportunities for drug repurposing: Confirmatory screen for Rh41 cells (AID 1347123). Further: nearly all actives have a fitted effect of over 60% in size. The following applies: Rh41 rhabdomyosarcoma cells, viability/cytotoxicity qHTS; series mostly up to 45.9 µM. In outline:
as §2

Assay [15] is described as follows: qHTS of pediatric cancer cell lines to identify multiple opportunities for drug repurposing: Confirmatory screen for RD cells (AID 1347124). The conditions noted are these: RD rhabdomyosarcoma cell viability; series mostly up to 45.9 µM. In outline: as §2
Assay [16] can be described thus: qHTS of pediatric cancer cell lines to identify multiple opportunities for drug repurposing: Confirmatory screen for OHS-50 cells (AID 1347128). The conditions noted are these: OHS-50 osteosarcoma cells viability; series mostly up to 45.9 µM. Put shortly: as §2
The nature of assay [17]: qHTS of pediatric cancer cell lines to identify multiple opportunities for drug repurposing: Confirmatory screen for NB-EBc1 cells (AID 1347115).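 Further: cells exposed to compound for 48 h before the viability read; nearly all actives have a fitted effect of over 45% in size.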 The following applies: NB-EBc1 neuroblastoma cells, viability (cytotoxicity); series mostly up to 45.9 µM. Put shortly:
as §2

A short description of assay [18]: qHTS of pediatric cancer cell lines to identify multiple opportunities for drug repurposing: Confirmatory screen for TC32 cells (AID 1347118). The following applies: TC32 Ewing sarcoma cells viability qHTS; series mostly up to 45.9 µM. Put shortly: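 qHTS, TC32, 48 h drug treatment, CellTiter-Glo luminescence as a proxy for metabolically active cells; primary top concentration 46 µM (MIPE 11-pt, NPC 8-pt); confirmatory 11-pt.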

A short description of assay [19]: qHTS of pediatric cancer cell lines to identify multiple opportunities for drug repurposing: Confirmatory screen for Saos-2 cells (AID 1347127). Further: nearly all actives have a fitted effect of over 60% in size. The conditions noted are these: Saos-2 osteosarcoma cell viability; series mostly up to 45.9 µM. Put shortly:
as §2

On to `O=C1CC[C@H](C(=O)N2CCCCC2)N1`, for which the Potency result in assay [1], in assay [2], in assay [3] and in assay [4] was “inactive” throughout.
Regarding `CCCCC(O)/C=C(C)/C=C/C=C/C(=O)N1CCCC1=O` (stereo unspecified), the Potency result in [1], in [2], in assay [3] and in [4] was “inactive” each time.
For `CN(C)CCOC(c1ccccc1)c1ccc(Br)cc1` (stereo unspecified), the Potency result in assay [1], in assay [2], in assay [3] and in assay [4] was “inactive” each time.
In the case of `N#CC1(c2ccc(F)cc2)CCC(=O)CC1`, the Potency entry in assay [1], in assay [2], in assay [3] and in [4] was “inactive” each time.
As to `CCN1CCN(C(=O)N[C@@H](C(=O)N[C@@H]2C(=O)N3[C@@H]2SC(C)(C)[C@H]3C(=O)O)c2ccccc2)C(=O)C1=O`, the Potency result in assay [1], in assay [2], in assay [3] and in assay [4] was “inactive” throughout.
Consider `OCCCc1ccccc1`, for which the Potency entry in assay [1], in assay [2], in [3] and in [4] was “inactive” each time.
As for `C=CCNc1nc(NCC=C)nc(N2CCN(C(c3ccc(F)cc3)c3ccc(F)cc3)CC2)n1`, the Potency result in [1], in assay [2], in [3] and in assay [4] was “inactive” in each case.
On to `CC(C)C[C@H](NC(=O)CNC(=O)[C@H](Cc1ccc(O)cc1)NC(=O)[C@H](CO)NC(=O)[C@H](Cc1c[nH]c2ccccc12)NC(=O)[C@H](Cc1cnc[nH]1)NC(=O)[C@@H]1CCC(=O)N1)C(=O)N[C@@H](CCCN=C(N)N)C(=O)N1CCC[C@H]1C(=O)NCC(N)=O` (stereo in doubt), for which the Potency result in [1], in [2] and in assay [3] was “inactive” throughout.
As for `CCN(CC)CC(=O)Oc1ccc(NC(C)=O)cc1`, the Potency result in assay [1], in assay [2], in assay [3] and in assay [4] was “inactive” in each case.
Consider `CCOC(=O)C1=C(C)NC(C)=C(C(=O)OCC)C1c1ccccc1/C=C/C(=O)OC(C)(C)C`, for which, in assay [1], the Potency is 26.6 µM (active). Besides, the Potency result in [2] and in [3] was “inactive” in each case.
Consider `O=c1[nH]c(=O)n([C@H]2O[C@H](CO)[C@@H](O)[C@@H]2O)cc1/C=C\Br`, for which the Potency result in assay [1], in [2], in assay [3] and in assay [4] was “inactive” each time.
As to `NS(=O)(=O)c1cc(C(=O)NN2C[C@H]3[C@H]4CCC(C4)[C@H]3C2)ccc1Cl`, the Potency result in [1], in assay [2], in assay [3] and in assay [4] was “inactive” throughout.
In the case of `OCc1cccnc1`, the Potency entry in assay [1], in [2], in assay [3] and in assay [4] was “inactive” in each case.
On to `COc1cc(C=O)ccc1O`, for which the Potency entry in assay [1], in assay [2], in [3] and in [4] was “inactive” in each case.
`CCOC(=O)O[C@]1(C(=O)OCCl)CC[C@H]2[C@@H]3CCC4=CC(=O)C=C[C@]4(C)[C@H]3[C@@H](O)C[C@@]21C`: the Potency entry in assay [1], in assay [2], in assay [3], in assay [4], in assay [5] and in assay [6] was “inactive” each time. Further, the Potency entry in assay [7], in [8], in assay [9], in [10], in assay [11] and in assay [12] was “inactive” throughout. Moreover, the Potency entry in assay [13], in assay [14], in assay [15] and in assay [16] was “inactive” in each case.
Take `COc1ccc(-n2nc(CCC(=O)N(C)O)cc2-c2ccc(Cl)cc2)cc1`: the Potency entry in [1], in assay [2] and in assay [3] was “inactive” throughout.
Take `CC(C)OC(=O)c1cc2c(OCC(O)CNC(C)(C)C)cccc2[nH]1` (stereo unspecified): the Potency entry in assay [1], in assay [2] and in assay [3] was “inactive” each time.
On to `O=C(CO)[C@@H](O)[C@H](O)[C@@H](O)CO`, for which the Potency result in [1], in assay [2], in assay [3] and in [4] was “inactive” throughout.
On to `CN1CCC(N(Cc2cccs2)c2ccccc2)CC1`, for which the Potency entry in assay [1], in assay [2] and in assay [3] was “inactive” throughout.
Turning to `CO/N=C(/C(=O)N[C@@H]1C(=O)N2C(C(=O)[O-])=C(C[n+]3ccn4ncccc43)CS[C@H]12)c1nsc(N)n1`, the Potency entry in [1], in assay [2], in assay [3] and in assay [4] was “inactive” each time.
As to `CC(=O)OC[C@H]1O[C@@H](OC(C)=O)[C@H](OC(C)=O)[C@@H]1OC(C)=O`, the Potency entry in [1], in assay [2], in [3] and in [4] was “inactive” throughout.
Consider `CCOC(=O)C(=O)CCc1ccccc1`, for which the Potency result in assay [1], in assay [2], in assay [3] and in assay [4] was “inactive” each time.
For `CN1CCCN(C(c2ccccc2)c2ccc(Cl)cc2)CC1` (stereo unspecified), the Potency result in assay [1], in [2], in assay [3] and in assay [4] was “inactive” each time.
Turning to `COC(=O)/C=C\C(=O)OC`, the Potency entry in assay [1], in assay [2], in [3] and in assay [4] was “inactive” throughout.
As for `O=C(NN1CCCC1)NS(=O)(=O)c1ccc(Cl)cc1`, the Potency entry in [1], in [2], in assay [3] and in [4] was “inactive” throughout.
Regarding `Cc1ccc(Cl)c(OCC(O)CNC(C)(C)C)c1` (stereo unspecified), the Potency entry in [2], in assay [3] and in [4] was “inactive” in each case.
In the case of `COc1ccc([C@@H]2Sc3ccccc3NC(=O)[C@@H]2O)cc1`, the Potency result in [2], in assay [3] and in assay [4] was “inactive” each time.
Take `CCc1cccc2c(CCO)c[nH]c12`: the Potency entry in assay [2], in assay [3] and in assay [4] was “inactive” each time.
With `O=S(=O)(O)c1ccc2nc(-c3ccccc3)[nH]c2c1`, the Potency entry in [2] was “inactive”.
As for `CCCC(=O)O[C@]1(C(=O)COC(=O)CC)CC[C@H]2[C@@H]3CCC4=CC(=O)CC[C@]4(C)[C@H]3[C@@H](O)C[C@@]21C`, the Potency result in [1], in assay [3], in [4], in [5], in [6] and in assay [7] was “inactive” throughout. Moreover, the Potency result in assay [8], in assay [17], in [10], in assay [11], in assay [12] and in assay [19] was “inactive” throughout. In addition, the Potency entry in assay [16] is “inactive”. In addition, the Potency in [18] is 8.27 µM (active).
